Measured values from publication PMC11062922 (Nature Chemical Biology, 2023).
Like-named read-outs stand apart in the source and are kept apart here.

Assays:
Design in all cases: species or system human, MV4-11 + K-562 + COLO205 + SK-N-BE2 + OVCAR-8
AURKA = details: read-out: apparent Kd, compound concentrations: 100 nM and 1000 nM (sheet 'Samples'), n = 1
BCR = details: read-out: apparent Kd, compound concentrations: 100 nM and 1000 nM (sheet 'Samples'), n = 1
CAMKK2 = details: read-out: apparent Kd, compound concentrations: 100 nM and 1000 nM (sheet 'Samples'), n = 1
CDK16 = details: read-out: apparent Kd; compound concentrations: 100 nM and 1000 nM (sheet 'Samples'), CATDS: 4.4691246534882996E-3; n = 1
CHEK1 = details: read-out: apparent Kd, compound concentrations: 100 nM and 1000 nM (sheet 'Samples'), n = 1
CSNK1D = details: read-out: apparent Kd, n = 1
EPHA4 = details: read-out: apparent Kd, compound concentrations: 100 nM and 1000 nM (sheet 'Samples'), n = 1
EPHA5 = details: read-out: apparent Kd, compound concentrations: 100 nM and 1000 nM (sheet 'Samples'), n = 1
EPHB2 = details: read-out: apparent Kd, compound concentrations: 100 nM and 1000 nM (sheet 'Samples'), n = 1
EPHB4 = details: read-out: apparent Kd, compound concentrations: 100 nM and 1000 nM (sheet 'Samples'), n = 1
MAPK9 = details: read-out: apparent Kd, compound concentrations: 100 nM and 1000 nM (sheet 'Samples'), n = 1
MARK3 = details: read-out: apparent Kd, compound concentrations: 100 nM and 1000 nM (sheet 'Samples'), n = 1
PRKACA = details: read-out: apparent Kd, compound concentrations: 100 nM and 1000 nM (sheet 'Samples'), n = 1
PRKACB = details: read-out: apparent Kd, compound concentrations: 100 nM and 1000 nM (sheet 'Samples'), n = 1
PRKAG2 = details: read-out: apparent Kd, compound concentrations: 100 nM and 1000 nM (sheet 'Samples'), n = 1
RPS6KA4 = details: read-out: apparent Kd; compound concentrations: 100 nM and 1000 nM (sheet 'Samples'), CATDS: 4.17505153349991E-3; n = 1
STK4 = details: read-out: apparent Kd; compound concentrations: 100 nM and 1000 nM (sheet 'Samples'), CATDS: 4.4233826553232904E-3; n = 1
TNK1 = details: read-out: apparent Kd, compound concentrations: 100 nM and 1000 nM (sheet 'Samples'), n = 1
TNK2 = details: read-out: apparent Kd, compound concentrations: 100 nM and 1000 nM (sheet 'Samples'), n = 1
MAPK10 = details: read-out: apparent Kd; compound concentrations: 100 nM and 1000 nM (sheet 'Samples'), CATDS: 4.1731696442012502E-2; n = 1

## Cn1ncc2c(N)ncnc21 [SKF-18267]
AURKA; CATDS: 5.9187216005476898E-3
  potency estimated from few doses: 594 nM
BCR; CATDS: 5.2917709527679404E-3
  potency estimated from few doses: 729 nM
CAMKK2; CATDS: 4.5998229458051997E-3
  potency estimated from few doses: 967 nM
CDK16
  potency estimated from few doses: 1030 nM
CHEK1; CATDS: 3.5654135420005399E-3
  potency estimated from few doses: 1830 nM
CSNK1D; compound concentrations: 100 nM and 1000 nM (sheet 'Samples'), CATDS: 5.3650887558765398E-3
  potency estimated from few doses: 710 nM
EPHA4; CATDS: 3.9748200426908999E-3
  potency estimated from few doses: 1360 nM
EPHA5; CATDS: 5.0507447831964402E-3
  potency estimated from few doses: 798 nM
EPHB2; CATDS: 4.50420726302921E-3
  potency estimated from few doses: 1010 nM
EPHB4; CATDS: 5.4338505062104699E-3
  potency estimated from few doses: 694 nM
MAPK9; CATDS: 4.8352586021379899E-3
  potency estimated from few doses: 871 nM
MARK3; CATDS: 3.4367127016050499E-3
  potency estimated from few doses: 2060 nM
PRKACA; CATDS: 3.8266361716822101E-3
  potency estimated from few doses: 1500 nM
PRKACB; CATDS: 4.8946075790836903E-3
  potency estimated from few doses: 850 nM
PRKAG2; CATDS: 6.26452346247391E-3
  potency estimated from few doses: 539 nM
RPS6KA4
  potency estimated from few doses: 1200 nM
STK4
  potency estimated from few doses: 1050 nM
TNK1; CATDS: 5.3510619534007497E-3
  potency estimated from few doses: 714 nM
TNK2; CATDS: 5.8659667131667897E-3
  potency estimated from few doses: 604 nM

## Cl.ON=C1CCc2cc(-c3nc(C4CCNCC4)[nH]c3-c3ccncc3)ccc21 [SB-614067-R]
CSNK1D; compound concentrations:100 nM and 1000 nM (sheet 'Samples')
  potency estimated from few doses: 436 nM

## Cc1ccc(Nc2ccnc(Nc3ccc4c(c3)CS(=O)(=O)C4)n2)cc1O.Cl [GW579362A]
AURKA; CATDS: 4.77260985286359E-2
  potency estimated from few doses: 393 nM
BCR; CATDS: 4.5785194143174703E-2
  potency estimated from few doses: 428 nM

## CCOC(=O)N1CCC(n2cnc(-c3ccc(F)cc3)c2-c2ccnc(N)n2)CC1 [SB-219952]
AURKA; CATDS: 9.8512895449749706E-3
  potency estimated from few doses: 901 nM
CAMKK2; CATDS: 1.08972773288713E-2
  potency estimated from few doses: 701 nM
CHEK1; CATDS: 8.4863258398705493E-3
  potency estimated from few doses: 1390 nM
CSNK1D; compound concentrations: 100 nM and 1000 nM (sheet 'Samples'), CATDS: 0.19590664085395099
  potency estimated from few doses: 9.15 nM
EPHA4; CATDS: 1.2785015902171799E-2
  potency estimated from few doses: 493 nM
EPHA5; CATDS: 1.42398980321412E-2
  potency estimated from few doses: 397 nM
EPHB2; CATDS: 1.57002336523176E-2
  potency estimated from few doses: 329 nM
EPHB4; CATDS: 1.53468623139909E-2
  potency estimated from few doses: 344 nM
MAPK10
  potency estimated from few doses: 69 nM
MAPK9; CATDS: 3.1045225372311899E-2
  potency estimated from few doses: 107 nM
MARK3; CATDS: 8.6555083221940901E-3
  potency estimated from few doses: 1300 nM
PRKACA; CATDS: 8.0141425433071494E-3
  potency estimated from few doses: 1690 nM
PRKACB; CATDS: 7.9637145567790901E-3
  potency estimated from few doses: 1730 nM
PRKAG2; CATDS: 9.8371603155967009E-3
  potency estimated from few doses: 905 nM
TNK1; CATDS: 1.30567209660681E-2
  potency estimated from few doses: 472 nM
TNK2; CATDS: 1.6319458510121398E-2
  potency estimated from few doses: 307 nM

## CN(c1ccc(NC(=O)Nc2cccc(Cl)c2)cc1)c1ccnc(N)n1.Cl [GW830707A]
AURKA; CATDS: 1.10158492855777E-2
  potency estimated from few doses: 1100 nM
BCR; CATDS: 2.64796261985909E-2
  potency estimated from few doses: 26.5 nM
EPHA4; CATDS: 2.6652421745355599E-2
  potency estimated from few doses: 26.2 nM
EPHA5; CATDS: 2.89918726046417E-2
  potency estimated from few doses: 22 nM
EPHB2; CATDS: 3.95108410825031E-2
  potency estimated from few doses: 12.4 nM
EPHB4; CATDS: 6.0687941062208699E-2
  potency estimated from few doses: 6.3 nM
PRKACA; CATDS: 2.4809932188679999E-2
  potency estimated from few doses: 30.7 nM
PRKACB; CATDS: 1.9106655898432998E-2
  potency estimated from few doses: 60.7 nM
TNK1; CATDS: 0.104039802479183
  potency estimated from few doses: 3.01 nM
TNK2; CATDS: 3.7589632297420301E-2
  potency estimated from few doses: 13.5 nM
